The nature of test [1]: P-glycoprotein substrates identified in KB-3-1 adenocarcinoma cell line, qHTS therapeutic library screen (AID 1346986). Further: nearly all actives have a fitted effect of over 60% in size. In short, it runs like this: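 Compounds were tested in dose-response against KB-3-1 and KB-8-5-11 cells at 37 degree C for 72 h, and viability was measured by luminescence. AC50 values came from curve fitting with class-based activity calls.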
For orientation: qHTS replaces the single test concentration by a dilution series.

A short description of test [2]: P-glycoprotein substrates identified in KB-8-5-11 adenocarcinoma cell line, qHTS therapeutic library screen (AID 1346987). Further: nearly all actives have a fitted effect of over 65% in size. Further: potency means the concentration at half of the fitted maximal effect. The method, boiled down: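 KB-8-5-11: colchicine-selected sub-line of KB-3-1 over-expressing P-gp; assay medium lacked colchicine. 72 h drug exposure at 37 degree C, CellTiter-Glo.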
In test [3] the test system is Zika virus NS2B-NS3 protease (unlinked complex). The experiment in a line: Primary screen GU Rhodamine qHTS for Zika virus inhibitors: Unlinked NS2B-NS3 protease assay (AID 1347159). Further: on the % scale 0 is the no-effect control and ±100 the full control effect; nearly all actives have a fitted effect of over 60% in size. The method, boiled down:
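Compounds, tested up to 114 microM, were incubated for 15 minutes with 25 nM unlinked NS2B-NS3 protease at pH 8.0. Cleavage of 1.5 microM Rhodamine110 substrate was then followed by fluorescence for 15 minutes.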

The nature of test [4]: Primary qHTS for inhibitors of nuclear receptor binding SET domain protein 2 (NSD2) in an RCH-ACV wild type WT cells (2C) (AID 1645877). Further: nearly all actives have a fitted effect of over 70% in size.
In a further test the test system is KB-3-1. The experiment in a line: Cytotoxic Profiling of Annotated Libraries Using Quantitative High-Throughput Screening (AID 1296008). Further: nearly all actives have a fitted effect of over 60% in size. Further: potency means the concentration at half of the fitted maximal effect. On max response: on the % scale 0 is the no-effect control and ±100 the full control effect. The note with it: Five cell lines viability, CellTiter-Glo ATP luminescence, 48-72 h; max response: stronger effect = lower value. The method, boiled down:
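Cells exposed to compounds for 48 or 72 hr at 37 degrees Celsius. Viability read as ATP-coupled luminescence with CellTiter-Glo after 10 min at room temperature.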
A general note: ATP-based viability assays read luminescence as a measure of living cells.

The test system of a further test is HACAT. The experiment in a line: qHTS assay to identify novel small-molecules to repurpose for Merkel cell carcinoma treatment (AID 1296009). Further: nearly all actives have a fitted effect of over 60% in size. The note with it: MCC and control cell lines, CellTiter-Glo viability, 72 h; at 44.8 µM (top of the series) unless noted. In short, it runs like this:
(§1)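 Cells were incubated with compound for 72 hr at 37 degree celsius before CellTiter-Glo addition. Luminescence was normalized with no-cell wells as full cytotoxicity and DMSO as baseline.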

The subject of the next test is CAOV3. In words: Primary qHTS to identify gynecologic anti-cancer compounds using libraries of approved drugs and bioactive compounds (AID 1345084). Further: nearly all actives have a fitted effect of over 55% in size. Further: potency means the concentration at half of the fitted maximal effect. To be noted: Gynecologic cancer cell panel viability, ATPlite luminescence, 48 h; series mostly up to 57.5 µM. The method, boiled down:
(§2)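 Luminescence from the ATPlite ATP-monitoring reagent indicates viable cell number; lower signal means cytotoxicity. Cells received compound 16 h after seeding and were exposed for 48 h across five concentrations.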

For another test, the system named is JEG-3. The test is described as above. To be noted: Gynecologic cancer cell panel viability, ATPlite luminescence, 48 h; series mostly up to 57.5 µM. In short, it runs like this: as §2
In the next test the test system is SKOV3. The description is as above. The note with it: Gynecologic cancer cell panel viability, ATPlite luminescence, 48 h; series mostly up to 57.5 µM. The method, boiled down: as §2
Test [5] can be described thus: Primary redox qHTS assay for identification of artifact compounds. (AID 1845223).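 Further: 0% = DMSO and 100% = reference compound.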 In short, it runs like this:
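Amplex Red (25 uM) and HRP (250 mU/mL) in HBSS, with compounds for 15 min, then 250 uM DTT for 30 min, room temperature, dark. Fluorescence 525/598 nm read; normalized to DMSO and 10 uM DA3003; Hill fit.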

The test system of the next test is HeLa. The experiment in a line: Primary qHTS to identify gynecologic anti-cancer compounds using libraries of approved drugs and bioactive compounds (AID 1345084). Further: nearly all actives have a fitted effect of over 55% in size. Further: potency means the concentration at half of the fitted maximal effect. To be noted: Gynecologic cancer cell panel viability, ATPlite luminescence, 48 h; series mostly up to 57.5 µM. The method, boiled down: as §2
The next test concerns CRL-7250. In words: qHTS assay to identify novel small-molecules to repurpose for Merkel cell carcinoma treatment (AID 1296009). Further: nearly all actives have a fitted effect of over 60% in size. To be noted: MCC and control cell lines, CellTiter-Glo viability, 72 h; series mostly up to 92 µM. In short, it runs like this:
as §1

Test [6] in a line: Primary qHTS to identify inhibitors of SARS-CoV-2 cell entry (AID 1645846; calls by dose curve; further: nearly all actives have a fitted effect of over 45% in size). The note with it: activity change, negative = inhibition: at 57.1 µM (top of the series) unless noted. In short, it runs like this: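 HEK293 cells stably expressing human ACE2, pre-treated 1 h with compound, then infected with MLV particles pseudotyped with Wuhan-Hu-1 spike (C-terminal 19-aa truncation). Luciferase luminescence after 48 h at 37 °C, normalised to spike PP and bald PP.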

Test [7] concerns the target Cytochrome P450 2D6 (Homo sapiens) (UniProt P10635). In words: Cytochrome P450 family 2 subfamily D member 6 (CYP2D6) small molecule antagonists: luciferase biochemical (cell-free) qHTS assay (AID 1645840; active means well fitted curve in the direction sought with a large enough effect in the repeat runs; an effect the other way counts as inactive or inconclusive; further: on the % scale 0 is the no-effect control and ±100 the full control effect; nearly all actives have a fitted effect of over 55% in size). The method, boiled down: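 P450-Glo luminescent screen: recombinant CYP2D6 enzyme–proluciferin substrate mix preincubated with compound 10 min at room temperature, then NADPH regeneration added for 1 h at room temperature. Detection reagent added for 20 min; luciferin light read as relative luminescence units.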

Test [8] concerns the target Cytochrome P450 2C9 (Homo sapiens) (UniProt P11712). The experiment in a line: Cytochrome P450 family 2 subfamily C member 9 (CYP2C9) small molecule antagonists: luciferase biochemical (cell-free) qHTS assay (AID 1645842; active means well fitted curve in the direction sought with a large enough effect in the repeat runs; an effect the other way counts as inactive or inconclusive; further: potency means the concentration at half of the fitted maximal effect; nearly all actives have a fitted effect of over 55% in size). In short, it runs like this: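 Luminescence, after 20 min with luciferin detection reagent, reflected CYP2C9 turnover during a 1 h NADPH-driven reaction at 37C. Enzyme-substrate mix contained 0.4% bovine serum albumin and was preincubated with compound 10 min at room temperature.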

The record followed here is PubChem BioAssay (NCATS).

Records with an inconclusive call do not appear. The source made the active and inactive calls. Unless noted, the call rests on the fitted dose curve; in most records, active means well fitted curve in the direction sought with a large enough effect; inconclusive means small, poorly fitted or top-dose-only effect, or another doubt; inactive means no such curve, though single readings can be large; an effect the other way counts as inactive or inconclusive.

Cytochrome P450 2D6 (Homo sapiens), sequence (P10635 whole entry, looked up): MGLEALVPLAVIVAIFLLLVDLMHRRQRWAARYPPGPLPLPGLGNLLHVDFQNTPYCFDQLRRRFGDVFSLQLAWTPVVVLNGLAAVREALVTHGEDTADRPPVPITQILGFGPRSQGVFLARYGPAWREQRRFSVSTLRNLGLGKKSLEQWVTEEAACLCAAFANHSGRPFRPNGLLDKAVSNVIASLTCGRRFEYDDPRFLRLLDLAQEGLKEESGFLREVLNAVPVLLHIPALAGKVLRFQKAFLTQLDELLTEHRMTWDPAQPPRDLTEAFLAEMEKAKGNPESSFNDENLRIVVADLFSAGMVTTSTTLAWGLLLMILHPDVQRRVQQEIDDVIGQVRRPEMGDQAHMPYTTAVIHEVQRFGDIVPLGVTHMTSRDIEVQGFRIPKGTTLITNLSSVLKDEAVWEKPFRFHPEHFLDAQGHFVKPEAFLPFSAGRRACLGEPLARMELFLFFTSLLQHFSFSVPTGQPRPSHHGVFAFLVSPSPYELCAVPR
Cytochrome P450 2C9 (Homo sapiens), sequence (P11712 whole entry, looked up): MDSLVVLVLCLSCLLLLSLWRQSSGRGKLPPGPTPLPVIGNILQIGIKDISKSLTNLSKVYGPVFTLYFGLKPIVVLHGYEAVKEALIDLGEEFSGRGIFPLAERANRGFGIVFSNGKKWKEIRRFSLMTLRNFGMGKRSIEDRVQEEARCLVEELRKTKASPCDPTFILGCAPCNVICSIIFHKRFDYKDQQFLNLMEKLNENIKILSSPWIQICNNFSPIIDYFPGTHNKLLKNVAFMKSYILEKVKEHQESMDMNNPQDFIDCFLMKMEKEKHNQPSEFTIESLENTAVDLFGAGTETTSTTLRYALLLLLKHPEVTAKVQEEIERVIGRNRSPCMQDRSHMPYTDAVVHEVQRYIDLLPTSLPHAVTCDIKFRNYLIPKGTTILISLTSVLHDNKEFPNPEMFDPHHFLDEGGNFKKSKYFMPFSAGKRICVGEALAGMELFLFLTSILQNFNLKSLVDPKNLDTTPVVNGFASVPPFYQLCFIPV

For `CN1CCc2cc3c(cc2[C@H]1[C@@H]1OC(=O)c2c1ccc1c2OCO1)OCO3`, the Potency entry (in [1]; in test [2]; in [3]; in test [4]; in the test on CAOV3; with JEG-3) was “inactive” each time. Moreover, the Potency entry in the test with SKOV3 was “inactive”. Moreover, the outcome with KB-3-1 and with HACAT was inactive.
On to `Oc1ccc2c3c1O[C@H]1c4[nH]c5c(N=C=S)cccc5c4C[C@@]4(O)[C@@H](C2)N(CC2CC2)CC[C@]314`, for which the Potency result (in test [5]; in the test with CAOV3; in the test with HeLa; in the test on SKOV3) was “inactive” each time. The max response in the test on KB-3-1 is -18.9% (inactive). In addition, the molecule was classed as inactive with HACAT.
As to `CC(=O)O[C@@H]1[C@H]2CC[C@H]3[C@@](C)(O)[C@@H]4C[C@H](O)C(C)(C)[C@@]4(O)[C@H](O)C[C@@]13C[C@@]2(C)O`, the Potency result (in test [2]; in test [3]; in test [4]; in test [5]; in the test on CRL-7250; in the test with CAOV3) was “inactive” each time. For the same molecule, the Potency result with HeLa, in the test on JEG-3 and in the test on SKOV3 was “inactive” in each case. Further, the max response in the test with KB-3-1 is 2.41% (inactive).
Regarding `C/C=C(/C)C1C=CC2CC(C)CC(C)C2C1/C(O)=C1\C(=O)NC(CC(C)(O)C(=O)O)C1=O` (stereo unspecified), the Potency entry (in [2]; in [4]; with CRL-7250; in the test with JEG-3; in the test on SKOV3) was “inactive” in each case. In the test on KB-3-1, the max response was 4.77% (inactive).
With `CC[C@H]1C2CC3[C@@H]4N(C)c5ccccc5[C@]45C[C@@H]([C@H]2[C@H]5O)N3[C@H]1O`, the Potency result (in test [2]; in [3]; in test [4]; with CAOV3; with HeLa; in the test on JEG-3) was “inactive” each time. In addition, the Potency result in the test with SKOV3 was “inactive”. Besides, in the test with KB-3-1, the max response is 2.51% (inactive). In the test on HACAT, the molecule was called inactive.
`COc1ccc(CN(C(=O)[C@@H](N)Cc2c(C)cc(C(N)=O)cc2C)[C@@H](C)c2ncc(-c3ccccc3)[nH]2)cc1C(=O)O`: the Potency result (in test [2]; in test [3]; in [4]; with CAOV3; in the test on HeLa; in the test on JEG-3) was “inactive” in each case. The Potency entry in the test on SKOV3 was “inactive”. Also, the activity change, negative = inhibition in test [6] was -25.7%. Moreover, the max response with KB-3-1 was 2.03% (inactive).
Turning to `CC(=O)O[C@H]1CN2CCC1CC2`, the Potency result (in [1]; in test [2]; in [4]; in test [5]; in the test on CAOV3; with HeLa) was “inactive” in each case. The Potency result in the test on JEG-3 and in the test with SKOV3 was “inactive” in each case. For the same molecule, in the test with KB-3-1, the result was inactive.
`COCC(C(=O)OC1CC2CCC(C1)N2C)c1ccccc1` (stereo unspecified): the Potency entry (in [1]; in test [2]; in [3]; in test [4]; in test [5]; in the test with CAOV3) was “inactive” each time. Also, the Potency entry in the test with HeLa and in the test with JEG-3 was “inactive” each time. Besides, the outcome with KB-3-1 and in the test with HACAT was inactive.
As to `C=CCN1CCC2(C)c3cc(O)ccc3C[C@H]1[C@H]2C`, the Potency result (in test [2]; in test [3]; in test [5]; in the test with CAOV3; in the test on HeLa; with JEG-3) was “inactive” in each case. The Potency entry with SKOV3 is “inactive”. The max response in the test with KB-3-1 was 1.41% (inactive).
Take `CC1(C)C(=O)N(c2ccc(C#N)c(C(F)(F)F)c2)C(=O)N1CCCCO`: the Potency entry (in test [2]; in test [3]; in [7]; in [4]; in test [5]; with CAOV3) was “inactive” each time. Also, the Potency entry with HeLa, with JEG-3 and in the test on SKOV3 was “inactive” each time. For the same molecule, the Potency in test [8] is 10.7 µM (active). The max response in the test with KB-3-1 was -3.73% (inactive).
Turning to `C#CCO[C@H]1CN2CCC1CC2`, the Potency entry (in test [2]; in [4]; in test [5]; in the test with CAOV3; in the test with HeLa; in the test on JEG-3) was “inactive” throughout. In the test with SKOV3, the Potency result was “inactive”. Moreover, the max response in the test with KB-3-1 was 2.91% (inactive).
Turning to `CNC(=O)c1cc(C#N)cc(C)c1NC(=O)c1cc(Br)nn1-c1ncccc1Cl`, the Potency entry (in test [3]; in test [5]; in the test on CAOV3; in the test on HeLa; in the test on JEG-3; with SKOV3) was “inactive” in each case. Moreover, the max response with KB-3-1 is -25.7% (inactive).
`C[C@]12CC[C@H]3[C@@H](CCC4=C/C(=N/OCC(=O)O)CC[C@@]43C)[C@@H]1CC[C@@H]2O`: the Potency entry (in test [1]; in test [2]; in test [3]; in test [4]; in test [5]; with CAOV3) was “inactive” throughout. Further, the Potency result with HeLa, with JEG-3 and in the test on SKOV3 was “inactive” in each case. For the same molecule, the outcome in the test with KB-3-1 was inactive.
Consider `CN1C(=O)CN=C(c2ccccc2Cl)c2cc(Cl)ccc21`, for which the Potency result (in test [2]; in test [3]; in test [7]; in test [4]; in the test with CRL-7250; in the test on CAOV3) was “inactive” throughout. The Potency result with HeLa, in the test with JEG-3 and with SKOV3 was “inactive” in each case. Besides, in test [8], the Potency was 21.3 µM (active). The max response in the test on KB-3-1 is -0.99% (inactive).
Regarding `C[C@@H]1CCC/C=C/[C@H]2C[C@@H](O)C[C@@H]2[C@@H](O)/C=C/C(=O)O1`, the Potency in test [2] is 0.164 µM (active); in the test on KB-3-1 it was 0.146 µM (active); in the test with CAOV3, 0.316 µM (active); in the test with HeLa, 0.501 µM (active); in the test with JEG-3, 1 µM (active); with SKOV3, 0.355 µM (active). The Potency entry in [3] and in [5] was “inactive” in each case.
Turning to `COC(=O)CC1CC2(C(=O)c3c(O)cccc3C2(O)C(=O)OC)C(C)O1` (stereo unspecified), the Potency entry (in test [2]; in test [3]; in [4]; in test [5]; in the test with CAOV3; in the test with HeLa) was “inactive” in each case. Besides, the Potency entry in the test on JEG-3 and with SKOV3 was “inactive” in each case. For the same molecule, in the test on KB-3-1, the max response was 3.88% (inactive). For the same molecule, the molecule was classed as inactive in the test with HACAT.
